Laboratory results published in PubChem BioAssay AID2549 (National Center for Advancing Translational Sciences (NCATS), 2010).
Hit rate of the full screen: of about 240,000 compounds, about 1,300 (0.54%) were called active. Another 1% or so got no clear call; they are omitted. Calls follow the shape of the dose curve; as a rule, active = well fitted inhibition curve with a large enough effect; inconclusive = small, poorly fitted or top-dose-only effect; inactive = flat fitted curve, though single readings scatter. Only a selection was taken, and actives are over-represented in it overall.

molecular target: ATP-dependent DNA helicase Q1 (Homo sapiens) (UniProt P46063); assay: qHTS Assay for Inhibitors of RecQ-Like Dna Helicase 1 (RECQ1); details: RECQ1 DNA unwinding, red fluorescence kinetic read; series mostly up to 57.3 µM; activity, negative = inhibition: at the top concentration; also: nearly all actives have a fitted effect of over 30% in size
Sequence (P46063 whole entry, looked up): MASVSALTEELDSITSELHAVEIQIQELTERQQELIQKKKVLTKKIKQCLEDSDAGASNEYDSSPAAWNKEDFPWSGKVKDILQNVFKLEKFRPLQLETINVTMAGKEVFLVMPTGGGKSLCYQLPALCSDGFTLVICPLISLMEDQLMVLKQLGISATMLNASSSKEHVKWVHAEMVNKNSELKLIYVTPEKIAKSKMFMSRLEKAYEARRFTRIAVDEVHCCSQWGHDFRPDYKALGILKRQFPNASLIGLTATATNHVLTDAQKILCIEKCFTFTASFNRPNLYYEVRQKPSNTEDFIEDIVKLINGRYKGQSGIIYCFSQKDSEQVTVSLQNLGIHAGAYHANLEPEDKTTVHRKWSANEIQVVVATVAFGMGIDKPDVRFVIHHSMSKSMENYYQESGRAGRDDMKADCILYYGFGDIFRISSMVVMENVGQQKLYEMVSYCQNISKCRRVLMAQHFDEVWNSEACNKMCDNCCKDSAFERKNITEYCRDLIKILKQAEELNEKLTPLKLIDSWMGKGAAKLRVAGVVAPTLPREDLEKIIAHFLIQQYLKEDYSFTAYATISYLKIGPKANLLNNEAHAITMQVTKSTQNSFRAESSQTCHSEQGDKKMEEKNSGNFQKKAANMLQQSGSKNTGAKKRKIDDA
Description: Survival of cells and the faithful propagation of the genome depend on elaborate mechanisms of detecting and repairing DNA damage. Treatment of advanced cancer relies on radiation therapy or chemotherapy, which kill cancer cells by causing extensive DNA damage. It is often found, that cancer cells develop resistance to therapy through enhanced activity of DNA repair functions; this has led to an increased interest in developing drugs that interfere with DNA repair, which could sensitize cancer cells to conventional therapy.
This validation qHTS assay pertains to human RECQ1, which is important in resolving abnormal DNA structures formed during replication or homologous recombination. Shutting down the expression of RECQ1 leads to chromosomal instability and higher radiation sensitivity in cultured cells.
The validation assay was a fluorescence quenching based kinetic qHTS for RECQ1 Helicase DNA unwinding. The activity was measured as ATP-dependent separation of a 20-bp DNA duplex extended by 30-nt single-stranded tails (forked duplex). The forked DNA substrate was tagged with rhodamine fluorophore (carboxytetramethyl rhodamine, TAMRA) and BHQ-2 (Black Hole Quencher 2) dark quencher. Strand separation results in an increase in the fluorescence of TAMRA (excitation 525 nm, emission 598 nm). This substrate construct operates in a red-shifted region where very few compound library members have been noted to fluoresce (PubChem AIDs 593 and 594). An additional feature of the assay is the inclusion of 2.5 ug/ml poly (dIdC), to reduce interference by compounds such as DNA intercalators, a major source of false inhibitors.
Opher Gileadi, Structural Genomics Consortium, University of Oxford
Screening Center PI: Austin, C.P.
Screening Center: NIH Chemical Genomics Center [NCGC]
Three uL of reaction buffer (25 mM Tris-HCl (pH 8.0), 5 mM NaCl, 2 mM MgCl2, 1mM DTT, 0.01% Tween- 20, and 2.5 ug/ml poly(dI-dC), including enzyme (50 nM RECQ1T1), were dispensed into a 1536-well Greiner black assay plate via solenoid-valve based nanoliter dispensers. Compounds (23 nl each in columns 5-48) and control (23 nl each in column 2 as dose-response) were transferred via a Kalypsys pintool equipped with a 1536-pin array. The plates were incubated for 15 min at room temperature, and then 1 ul of substrates (200 nM DNA and 2 mM ATP, final concentrations) was added to start the reaction. The plate was transferred into a ViewLux high-throughput CCD imager where the reaction progress was measured in a discontinuous kinetic mode (two reads spaced 2 hours apart, with intermediate room temperature incubation of the covered assay plate) by using standard red-fluorescence optics (excitation filter 525 nm, emission filter 598 nm). Enzyme-free and vehicle (DMSO) controls were included for signal normalization.
Potency is read from the fitted curve at half-maximal effect.

activity, negative = inhibition, inactive:
COc1ccc(NC(=O)Cn2c(=O)n(Cc3ccco3)c(=O)c3ccccc32)cc1 -4.47%, C/C(=N\NC(=S)NCc1ccccc1)C1CCCCC1 -13%, Cc1ccc(OCC(=O)Nc2nnc(-c3ccco3)s2)cc1 0.109%, Cc1ccccc1-c1nnc(SCC(=O)NCc2ccc3c(c2)OCO3)n1C -1.82%, Cc1noc(C)c1-c1ccc2ncnc(NC(C)c3ccco3)c2c1 (stereo not given) 2.54%, Cc1cc(Cl)ccc1NNC(=O)c1snnc1C -2.2%, COC(OC)c1ccnc(SCc2ccccc2Cl)n1 -7.6%, Cn1c2ccccc2c(=O)c2c(O)cccc21 -0.553%, CC(C)(C)c1cc(C(=O)N/N=C/c2ccc([N+](=O)[O-])s2)n[nH]1 6.11%, OC(CCl)CCl -12.1%, CC1CCCC(NC(=O)COC(=O)[C@@H]2CC(O)CN2S(=O)(=O)c2ccc3c(c2)OCCO3)C1C (stereo not given in full) -3.5%, COc1ccc(-c2ccc(C3C4C=CCCC4(C)C(=O)N3Cc3ccccc3)c(F)c2)cc1OC (stereo not given) -11%, O=C(O)c1ccc(/C=N/NC(=S)NCc2ccccc2)cc1 -5.09%, Cc1ccc(S(=O)(=O)Oc2ccc(/C=N/NC(=O)c3c(Cl)cnn3C)cc2)cc1 -2.22%, CC(O)[C@@H](N)C(=O)O (stereo not given in full) -2.11%, COC(=O)C(CC(C)C)NS(=O)(=O)c1cc(Br)ccc1Br (stereo not given) 0.664%, COc1ccc(C2CC(O)(c3ccccc3)Oc3cc(C)cc(C)c32)cc1 (stereo not given) -17%, COc1cc(C(F)(F)F)c(C(=O)N(C)c2ccc(Cl)cc2)cn1 -4.86%, Cc1cs/c(=N\N=C\c2ccc(O)cc2)n1Cc1ccco1 -8.6%, O=C1C[C@@H](c2ccc3ccccc3c2)N1S(=O)(=O)c1ccccc1[N+](=O)[O-] -3.07%, C=CCn1c(SCc2csc(C)n2)nc2scc(-c3ccc(C)o3)c2c1=O -1.43%, O=C(Nc1nnc(SCc2ccccc2)s1)c1ccco1 7.11%, O=C1c2cccc(OCC(=O)N3N=C(c4cccs4)CC3c3ccc(F)cc3)c2CCN1Cc1ccccc1 (stereo not given) -5.93%, O=C(O)c1ccc(/C=C2/SC(=S)N(c3cccc(C(F)(F)F)c3)C2=O)cc1 8.17%, C=CCOC(=O)C(=C)C -0.151%, CCC1=NN2C(=N)/C(=C/c3cc(C)n(-c4ccccc4)c3C)C(=O)N=C2S1 16.2%, Nc1nc(SCc2ccccc2Cl)n[nH]1 -13.7%, CCOc1ccc(NC(=O)CCC(=O)N/N=C/c2ccc([N+](=O)[O-])s2)cc1 4.95%, Cc1cccc(C2c3[nH]c4ccccc4c3CCN2C(=O)c2cc(-c3cccn3C)n[nH]2)n1 (stereo not given) -1.43%, O=C(CSc1ncn[nH]1)NCc1ccc2c(c1)OCO2 -11.6%, CCOC(OCC)OCC -9.69%

Potency, active:
O=C(c1cc2c(s1)CCC2)N1CCN(c2ccccc2)CC1 11.2 µM, O=C1c2ccccc2C(=O)N1Cc1cc(-c2ccccc2Cl)no1 31.6 µM, O=C(CSc1ccc(-c2ccco2)nn1)NCc1ccc2c(c1)OCO2 28.2 µM, CC(C)C1N=C2c3ccccc3N=C(SCC(=O)c3ccc(O)c(O)c3)N2C1=O (stereo not given) 14.1 µM, Oc1cc(O)c2c(c1)OC(c1ccc(O)c(O)c1)C(O)C2 (stereo not given) 14.1 µM, Cc1ccccc1NC(=O)CN1C(=O)N/C(=C\c2cccn2-c2cccc(C(=O)O)c2)C1=O 14.1 µM, CS(=O)(=O)c1ccc2c(c1)SC1=NC(=O)/C(=C/c3ccco3)C(=N)N12 28.2 µM, Cc1ccc(N=C2NC(=O)/C(=C/C=C/c3ccco3)S2)cc1C 22.4 µM, O=c1c(O)c(Br)ccc2c(Br)c(O)c(O)c(O)c12 3.16 µM, Cc1ccc(NC(=O)CC2S/C(=N/N=C3\CCCc4ccccc43)NC2=O)cc1 (stereo not given) 25.1 µM

outcome, inactive:
CCC1(CC)C(=O)C2=C3C1[C@H](C(=O)OC)C=C(C(=O)OC)C[C@H]3[C@H]1C(=O)N(Cc3ccccc3)C(=O)[C@H]1[C@H]2C (stereo not given in full), O=C(NCc1ccccn1)c1cc(Br)ccc1Cl, C/C=C(/C)C(=O)Nc1cccc(C2=NOC3(C2)C[C@@H](C(N)=O)N(C(=O)C2(C)CC2)C3)c1 (stereo not given in full), CCN(CC)/[N+]([O-])=N/Oc1cc(O/[N+]([O-])=N/N2CCCC2CO)c([N+](=O)[O-])cc1[N+](=O)[O-] (stereo not given), Cc1cc(C)c(OCC(=O)N/N=C/c2ccco2)c(C)c1, COc1cccc(-c2cc(=O)c3cc(NC(=O)c4ccc(C)cc4)ccc3[nH]2)c1 inactive [at 81.1 µM], O=C(Nc1ccc(Cl)cc1)Nc1nnc(/C=C/c2ccccc2)s1, S=C(NCCc1ccccc1)N1CCn2cccc2C1c1ccncc1 (stereo not given), Cc1ccc(SCC(CC(C)C)N2CCN(CCc3ccccc3)CCC2=O)cc1 (stereo not given)
